# Experiments:
# [1] = target: Death-associated protein kinase 1 (Homo sapiens) (UniProt P53355); settings: at 10 µM
# [2] = target: T1, Discoidin domain-containing receptor 2 (Homo sapiens) (UniProt Q16832); settings: at 1 µM
# T1 sequence (whole entry): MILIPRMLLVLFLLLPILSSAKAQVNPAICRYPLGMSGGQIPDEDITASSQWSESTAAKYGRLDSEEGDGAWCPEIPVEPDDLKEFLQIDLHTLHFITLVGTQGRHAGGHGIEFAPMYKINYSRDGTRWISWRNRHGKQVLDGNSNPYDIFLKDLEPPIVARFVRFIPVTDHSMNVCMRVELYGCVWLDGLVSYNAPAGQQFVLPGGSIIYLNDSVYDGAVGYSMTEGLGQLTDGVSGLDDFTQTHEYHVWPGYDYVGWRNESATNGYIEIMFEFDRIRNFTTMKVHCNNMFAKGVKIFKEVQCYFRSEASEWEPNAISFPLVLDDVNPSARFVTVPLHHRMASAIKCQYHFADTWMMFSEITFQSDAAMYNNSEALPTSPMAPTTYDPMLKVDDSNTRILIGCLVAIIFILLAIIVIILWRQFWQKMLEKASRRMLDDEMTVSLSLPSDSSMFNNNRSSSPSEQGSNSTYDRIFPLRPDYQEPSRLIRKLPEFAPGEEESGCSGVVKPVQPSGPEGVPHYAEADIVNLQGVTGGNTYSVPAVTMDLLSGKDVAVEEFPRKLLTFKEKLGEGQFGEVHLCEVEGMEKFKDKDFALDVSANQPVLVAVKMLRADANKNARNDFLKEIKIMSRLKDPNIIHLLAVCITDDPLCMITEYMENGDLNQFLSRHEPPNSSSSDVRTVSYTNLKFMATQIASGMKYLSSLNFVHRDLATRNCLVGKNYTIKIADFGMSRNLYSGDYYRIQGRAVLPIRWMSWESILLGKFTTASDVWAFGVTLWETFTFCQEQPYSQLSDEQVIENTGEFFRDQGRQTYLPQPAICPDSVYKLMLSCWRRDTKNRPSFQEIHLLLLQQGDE
# [3] = target: T1, Discoidin domain-containing receptor 2 (Homo sapiens); settings: at 10 µM
# [4] = target: T2, Myotonin-protein kinase (Homo sapiens) (UniProt Q09013); settings: at 1 µM
# T2 sequence (whole entry): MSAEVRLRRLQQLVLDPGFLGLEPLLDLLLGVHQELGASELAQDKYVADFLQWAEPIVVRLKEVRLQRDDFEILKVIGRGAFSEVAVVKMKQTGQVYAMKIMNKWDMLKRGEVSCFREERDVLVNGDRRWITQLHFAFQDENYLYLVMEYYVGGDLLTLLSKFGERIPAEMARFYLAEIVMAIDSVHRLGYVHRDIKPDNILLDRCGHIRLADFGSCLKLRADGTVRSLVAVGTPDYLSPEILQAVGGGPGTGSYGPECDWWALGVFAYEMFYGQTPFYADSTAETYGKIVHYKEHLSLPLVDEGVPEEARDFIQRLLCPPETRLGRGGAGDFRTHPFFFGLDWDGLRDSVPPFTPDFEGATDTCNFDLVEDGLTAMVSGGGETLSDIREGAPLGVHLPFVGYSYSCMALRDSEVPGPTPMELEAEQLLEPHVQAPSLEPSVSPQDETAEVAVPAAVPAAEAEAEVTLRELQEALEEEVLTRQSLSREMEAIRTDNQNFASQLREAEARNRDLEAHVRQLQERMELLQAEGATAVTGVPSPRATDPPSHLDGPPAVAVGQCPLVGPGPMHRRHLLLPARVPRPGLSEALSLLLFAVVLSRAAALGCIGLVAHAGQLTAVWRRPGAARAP
# [5] = target: T3, Serine/threonine-protein kinase 17A (Homo sapiens) (UniProt Q9UEE5); settings: at 1 µM
# T3 sequence (whole entry): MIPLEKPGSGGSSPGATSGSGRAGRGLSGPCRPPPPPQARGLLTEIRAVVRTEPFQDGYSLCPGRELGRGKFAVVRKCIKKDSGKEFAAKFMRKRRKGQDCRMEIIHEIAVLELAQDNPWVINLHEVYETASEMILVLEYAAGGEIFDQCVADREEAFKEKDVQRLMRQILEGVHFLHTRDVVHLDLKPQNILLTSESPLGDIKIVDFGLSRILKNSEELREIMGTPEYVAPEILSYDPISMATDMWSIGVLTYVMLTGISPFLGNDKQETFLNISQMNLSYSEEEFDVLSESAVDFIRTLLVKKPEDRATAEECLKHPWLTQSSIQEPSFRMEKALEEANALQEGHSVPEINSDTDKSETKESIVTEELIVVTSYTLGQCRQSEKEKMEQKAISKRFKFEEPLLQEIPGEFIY
# [6] = target: T3, Serine/threonine-protein kinase 17A (Homo sapiens); settings: at 10 µM
# [7] = target: T4, Ephrin type-A receptor 1 (Homo sapiens) (UniProt P21709); settings: at 1 µM
# T4 sequence (whole entry): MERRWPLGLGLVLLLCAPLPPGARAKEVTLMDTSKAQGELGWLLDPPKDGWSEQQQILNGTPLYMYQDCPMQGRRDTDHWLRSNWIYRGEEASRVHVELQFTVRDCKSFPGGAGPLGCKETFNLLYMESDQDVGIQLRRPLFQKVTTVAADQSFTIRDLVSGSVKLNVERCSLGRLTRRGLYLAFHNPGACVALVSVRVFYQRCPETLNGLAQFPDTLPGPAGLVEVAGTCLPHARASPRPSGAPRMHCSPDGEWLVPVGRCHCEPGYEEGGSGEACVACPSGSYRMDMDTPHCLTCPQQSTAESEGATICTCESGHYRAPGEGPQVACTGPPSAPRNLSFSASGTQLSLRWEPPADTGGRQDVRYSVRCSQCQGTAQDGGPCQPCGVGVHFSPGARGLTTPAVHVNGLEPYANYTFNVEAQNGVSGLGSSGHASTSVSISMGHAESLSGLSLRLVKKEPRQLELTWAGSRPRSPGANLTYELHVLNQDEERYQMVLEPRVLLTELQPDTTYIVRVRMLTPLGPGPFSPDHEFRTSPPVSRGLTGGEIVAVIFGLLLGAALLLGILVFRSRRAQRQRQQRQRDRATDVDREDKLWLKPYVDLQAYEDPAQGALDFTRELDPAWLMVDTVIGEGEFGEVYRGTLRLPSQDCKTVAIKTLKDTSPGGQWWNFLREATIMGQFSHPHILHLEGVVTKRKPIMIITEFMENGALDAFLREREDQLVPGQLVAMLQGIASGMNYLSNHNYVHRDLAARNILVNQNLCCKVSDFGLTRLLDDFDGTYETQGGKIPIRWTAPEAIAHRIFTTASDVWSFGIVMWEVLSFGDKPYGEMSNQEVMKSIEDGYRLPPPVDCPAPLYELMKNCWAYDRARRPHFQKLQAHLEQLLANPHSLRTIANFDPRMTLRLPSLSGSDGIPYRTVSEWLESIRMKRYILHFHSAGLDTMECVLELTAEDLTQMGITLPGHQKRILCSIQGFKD
# [8] = target: T4, Ephrin type-A receptor 1 (Homo sapiens); settings: at 10 µM
# [9] = target: T5, Ephrin type-A receptor 3 (Homo sapiens) (UniProt P29320); settings: at 1 µM
# T5 sequence (whole entry): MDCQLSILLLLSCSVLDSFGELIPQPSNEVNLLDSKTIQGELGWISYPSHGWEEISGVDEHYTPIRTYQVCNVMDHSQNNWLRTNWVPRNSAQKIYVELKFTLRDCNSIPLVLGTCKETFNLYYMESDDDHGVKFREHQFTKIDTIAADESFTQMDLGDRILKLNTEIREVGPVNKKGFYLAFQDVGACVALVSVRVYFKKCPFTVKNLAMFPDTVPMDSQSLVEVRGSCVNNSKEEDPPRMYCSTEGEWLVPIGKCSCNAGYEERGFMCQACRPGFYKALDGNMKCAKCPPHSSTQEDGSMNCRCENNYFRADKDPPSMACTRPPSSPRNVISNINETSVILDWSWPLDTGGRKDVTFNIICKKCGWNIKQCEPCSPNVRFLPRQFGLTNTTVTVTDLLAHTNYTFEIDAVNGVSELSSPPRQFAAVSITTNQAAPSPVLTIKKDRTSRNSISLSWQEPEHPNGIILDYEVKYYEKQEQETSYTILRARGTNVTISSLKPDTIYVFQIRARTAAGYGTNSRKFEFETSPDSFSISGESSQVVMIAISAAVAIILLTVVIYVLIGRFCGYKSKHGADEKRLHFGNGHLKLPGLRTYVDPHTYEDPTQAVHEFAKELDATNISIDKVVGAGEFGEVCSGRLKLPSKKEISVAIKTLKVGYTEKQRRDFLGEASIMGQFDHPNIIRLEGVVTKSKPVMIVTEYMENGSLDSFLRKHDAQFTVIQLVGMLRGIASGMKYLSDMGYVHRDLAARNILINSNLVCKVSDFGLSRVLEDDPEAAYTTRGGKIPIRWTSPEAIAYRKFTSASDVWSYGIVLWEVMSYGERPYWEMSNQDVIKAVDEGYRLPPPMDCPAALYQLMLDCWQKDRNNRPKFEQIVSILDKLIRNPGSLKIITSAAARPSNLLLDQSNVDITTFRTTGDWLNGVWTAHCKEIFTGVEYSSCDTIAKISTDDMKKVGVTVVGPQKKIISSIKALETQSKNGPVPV
# [10] = target: Death-associated protein kinase 2 (Homo sapiens) (UniProt Q9UIK4); settings: at 1 µM
# Death-associated protein kinase 2 (Homo sapiens), sequence (Q9UIK4 whole entry, looked up): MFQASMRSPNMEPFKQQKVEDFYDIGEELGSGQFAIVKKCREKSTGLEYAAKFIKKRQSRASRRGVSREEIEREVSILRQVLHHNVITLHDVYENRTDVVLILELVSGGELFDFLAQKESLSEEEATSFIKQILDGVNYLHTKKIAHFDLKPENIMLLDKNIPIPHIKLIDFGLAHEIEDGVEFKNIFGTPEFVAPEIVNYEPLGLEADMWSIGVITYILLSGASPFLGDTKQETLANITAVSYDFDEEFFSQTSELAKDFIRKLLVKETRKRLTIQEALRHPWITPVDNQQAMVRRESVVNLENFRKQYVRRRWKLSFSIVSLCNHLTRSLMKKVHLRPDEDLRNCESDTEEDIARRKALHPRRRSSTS
# [11] = target: Death-associated protein kinase 2 (Homo sapiens) (UniProt Q9UIK4); settings: at 10 µM
# [12] = target: T2, Myotonin-protein kinase (Homo sapiens); settings: at 10 µM
# [13] = target: T6, Serine/threonine-protein kinase DCLK2 (Homo sapiens) (UniProt Q8N568); settings: at 1 µM
# T6 sequence (whole entry): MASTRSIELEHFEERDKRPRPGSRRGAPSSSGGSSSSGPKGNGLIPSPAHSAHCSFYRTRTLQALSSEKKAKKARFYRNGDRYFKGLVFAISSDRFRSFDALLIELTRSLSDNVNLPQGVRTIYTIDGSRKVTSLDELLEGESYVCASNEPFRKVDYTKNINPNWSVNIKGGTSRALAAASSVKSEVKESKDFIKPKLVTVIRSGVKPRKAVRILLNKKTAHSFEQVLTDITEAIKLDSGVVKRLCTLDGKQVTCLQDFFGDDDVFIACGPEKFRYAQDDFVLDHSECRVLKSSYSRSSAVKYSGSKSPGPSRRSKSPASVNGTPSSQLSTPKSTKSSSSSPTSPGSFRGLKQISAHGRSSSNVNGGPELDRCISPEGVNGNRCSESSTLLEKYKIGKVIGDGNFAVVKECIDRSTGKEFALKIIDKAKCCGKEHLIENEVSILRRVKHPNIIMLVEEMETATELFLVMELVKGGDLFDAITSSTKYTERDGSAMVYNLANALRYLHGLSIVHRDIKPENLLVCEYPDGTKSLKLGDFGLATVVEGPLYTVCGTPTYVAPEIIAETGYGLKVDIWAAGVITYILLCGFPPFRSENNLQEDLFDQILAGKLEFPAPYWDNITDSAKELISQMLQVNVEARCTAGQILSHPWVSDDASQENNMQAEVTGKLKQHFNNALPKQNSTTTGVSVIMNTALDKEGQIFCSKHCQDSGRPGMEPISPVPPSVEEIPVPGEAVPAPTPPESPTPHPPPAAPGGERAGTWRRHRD
# [14] = target: Epidermal growth factor receptor (Homo sapiens) (UniProt P00533); settings: at 1 µM
# Epidermal growth factor receptor (Homo sapiens), sequence (P00533 whole entry): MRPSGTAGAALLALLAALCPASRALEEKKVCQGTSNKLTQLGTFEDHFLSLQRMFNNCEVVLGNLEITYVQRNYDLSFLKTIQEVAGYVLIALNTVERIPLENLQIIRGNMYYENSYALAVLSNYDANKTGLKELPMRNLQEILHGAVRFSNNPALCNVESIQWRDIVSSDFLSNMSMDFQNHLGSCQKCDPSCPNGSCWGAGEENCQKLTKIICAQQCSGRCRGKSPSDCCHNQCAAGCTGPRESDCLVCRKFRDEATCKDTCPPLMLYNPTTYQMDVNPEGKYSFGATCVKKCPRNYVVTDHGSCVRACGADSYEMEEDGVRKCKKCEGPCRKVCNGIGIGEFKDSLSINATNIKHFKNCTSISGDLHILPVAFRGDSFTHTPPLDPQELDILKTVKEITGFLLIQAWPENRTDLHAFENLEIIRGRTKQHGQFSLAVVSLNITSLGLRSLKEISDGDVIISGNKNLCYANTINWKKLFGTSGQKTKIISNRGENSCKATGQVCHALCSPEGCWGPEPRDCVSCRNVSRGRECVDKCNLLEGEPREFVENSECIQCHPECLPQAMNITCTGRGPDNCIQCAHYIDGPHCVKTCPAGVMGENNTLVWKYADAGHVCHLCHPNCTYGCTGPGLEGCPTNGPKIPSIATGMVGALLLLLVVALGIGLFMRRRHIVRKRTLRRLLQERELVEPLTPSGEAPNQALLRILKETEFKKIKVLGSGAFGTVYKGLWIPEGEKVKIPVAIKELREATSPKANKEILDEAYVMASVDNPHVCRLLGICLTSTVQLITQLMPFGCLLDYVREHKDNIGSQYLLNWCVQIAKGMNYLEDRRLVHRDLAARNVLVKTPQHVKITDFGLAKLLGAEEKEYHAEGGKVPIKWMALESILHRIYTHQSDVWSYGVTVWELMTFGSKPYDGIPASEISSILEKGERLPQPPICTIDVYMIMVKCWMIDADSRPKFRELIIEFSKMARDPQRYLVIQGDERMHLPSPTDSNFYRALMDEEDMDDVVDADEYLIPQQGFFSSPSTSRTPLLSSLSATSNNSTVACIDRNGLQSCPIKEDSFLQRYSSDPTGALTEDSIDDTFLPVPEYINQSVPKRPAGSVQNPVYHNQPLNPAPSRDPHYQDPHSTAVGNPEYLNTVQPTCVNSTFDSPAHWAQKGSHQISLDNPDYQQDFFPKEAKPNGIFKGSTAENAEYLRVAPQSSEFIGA
# [15] = target: Epidermal growth factor receptor (Homo sapiens) (UniProt P00533); settings: at 10 µM
# [16] = target: T6, Serine/threonine-protein kinase DCLK2 (Homo sapiens); settings: at 10 µM
# Death-associated protein kinase 1 (Homo sapiens), sequence (P53355 whole entry, looked up, the tested form may be a part): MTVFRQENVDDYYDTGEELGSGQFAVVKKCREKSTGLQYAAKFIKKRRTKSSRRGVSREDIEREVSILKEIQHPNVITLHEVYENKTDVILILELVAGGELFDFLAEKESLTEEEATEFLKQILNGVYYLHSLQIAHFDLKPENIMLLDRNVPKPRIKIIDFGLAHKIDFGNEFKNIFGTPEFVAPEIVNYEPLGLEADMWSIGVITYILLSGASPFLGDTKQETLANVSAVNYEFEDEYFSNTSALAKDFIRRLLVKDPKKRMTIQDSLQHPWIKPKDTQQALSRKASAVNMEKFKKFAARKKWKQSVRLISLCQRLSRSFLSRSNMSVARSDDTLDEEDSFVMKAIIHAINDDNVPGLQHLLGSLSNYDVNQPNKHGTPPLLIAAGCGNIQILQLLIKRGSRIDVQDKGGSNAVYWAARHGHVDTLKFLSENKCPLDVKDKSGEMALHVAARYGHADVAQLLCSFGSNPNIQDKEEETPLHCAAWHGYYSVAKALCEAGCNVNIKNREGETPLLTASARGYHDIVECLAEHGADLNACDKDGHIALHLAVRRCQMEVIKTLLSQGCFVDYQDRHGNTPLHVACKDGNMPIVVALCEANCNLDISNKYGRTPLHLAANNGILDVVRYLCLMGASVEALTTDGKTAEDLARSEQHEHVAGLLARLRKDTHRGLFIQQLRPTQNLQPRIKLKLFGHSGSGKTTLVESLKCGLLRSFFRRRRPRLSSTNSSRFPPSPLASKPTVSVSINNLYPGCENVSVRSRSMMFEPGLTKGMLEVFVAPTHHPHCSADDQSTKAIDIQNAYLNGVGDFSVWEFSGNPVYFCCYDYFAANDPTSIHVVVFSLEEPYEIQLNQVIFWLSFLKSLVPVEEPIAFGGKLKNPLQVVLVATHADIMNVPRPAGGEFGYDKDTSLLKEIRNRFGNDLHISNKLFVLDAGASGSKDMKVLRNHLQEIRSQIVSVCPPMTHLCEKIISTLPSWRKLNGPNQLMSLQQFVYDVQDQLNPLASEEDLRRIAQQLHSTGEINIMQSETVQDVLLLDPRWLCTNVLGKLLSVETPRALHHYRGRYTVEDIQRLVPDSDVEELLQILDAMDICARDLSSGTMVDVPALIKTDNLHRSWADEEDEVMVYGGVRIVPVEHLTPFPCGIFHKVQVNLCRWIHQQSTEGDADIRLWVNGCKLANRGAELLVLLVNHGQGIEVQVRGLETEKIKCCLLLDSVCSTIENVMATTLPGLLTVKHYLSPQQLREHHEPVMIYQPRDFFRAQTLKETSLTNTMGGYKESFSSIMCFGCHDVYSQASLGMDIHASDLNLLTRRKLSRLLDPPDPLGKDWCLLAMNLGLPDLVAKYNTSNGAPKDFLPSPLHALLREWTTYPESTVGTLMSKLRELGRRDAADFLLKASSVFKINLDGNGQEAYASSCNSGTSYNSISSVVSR
smiles,measurement,setting,value
COc1ccc(Cl)cc1NC(=O)Nc1cc(C)nc2ccccc12,residual activity,[1],66%
same,residual activity,[2],83%
same,residual activity,[3],39%
same,residual activity,[4],94%
same,residual activity,[5],97%
same,residual activity,[6],58%
same,residual activity,[7],89%
same,residual activity,[8],89%
Cc1cc(C)c(/C=C2\C(=O)Nc3ccccc32)[nH]1,residual activity,[5],26%
same,residual activity,[6],3%
same,residual activity,[8],103%
same,residual activity,[9],101%
COc1ccc(CNC(=O)Nc2ncc([N+](=O)[O-])s2)cc1,residual activity,[10],102%
same,residual activity,[11],104%
same,residual activity,[4],100%
same,residual activity,[12],80%
O=c1c(-c2ccc(F)cc2)c(-c2ccncc2)[nH]n1-c1ccc(Cl)cc1,residual activity,[13],122%
same,residual activity,[3],36%
same,residual activity,[12],99%
same,residual activity,[6],71%
same,residual activity,[14],54%
same,residual activity,[15],6%
same,residual activity,[8],56%
COc1cc2c(cc1OC)-c1n[nH]c(Nc3cccc(F)c3)c1C2,residual activity,[10],99%
same,residual activity,[11],107%
same,residual activity,[13],109%
same,residual activity,[16],132%
same,residual activity,[12],136%
same,residual activity,[6],53%
same,residual activity,[8],34%
same,residual activity,[9],83%
O=S(=O)(NCCNC/C=C/c1ccc(Br)cc1)c1cccc2cnccc12,residual activity,[16],100%
same,residual activity,[8],63%
CN([C@@H](Cc1ccc(OS(=O)(=O)c2cccc3cnccc23)cc1)C(=O)N1CCN(c2ccccc2)CC1)S(=O)(=O)c1cccc2cnccc12,residual activity,[4],135%
same,residual activity,[12],115%
same,residual activity,[5],117%

# Source: ChEMBL document CHEMBL2218924, “A broad activity screen in support of a chemogenomic map for kinase signalling research and drug discovery” (Biochem J, 2013)
